The full list was thinned out, with hits kept by preference.
CHX counter – Cycloheximide Counterscreen for Small Molecule Inhibitors of Shiga Toxin. cell reporter, cycloheximide protein synthesis inhibition counterscreen. max response, %. actives 12% (n = 300,000). AID 2314, 2010; in the data active means max response mostly above about 13%, no sharp cut-off; inactive means mostly below about 14%; further: read at 38.3 µM for the half of the compounds with a filed dose; 0% is about no effect
SARS PLpro yeast – qHTS of Yeast-based Assay for SARS-CoV PLP | S. cerevisiae expressing SARS-CoV PLpro, growth rescue | Potency, µM (highest dose often 32.9 µM), for the others: top-dose activity, positive = growth rescue, actives largely listed as activators | actives 0.19% (n = 330,000) | AID 485353, 2010; calls by dose curve; further: potency means the concentration at half of the fitted maximal effect; 0% is about no effect; nearly all actives have a fitted effect of over 55% in size
AmpC inh detg – qHTS Inhibitors of AmpC Beta-Lactamase (assay with detergent); P00811; AmpC hydrolysis of nitrocefin, absorbance 480 nm, 0.01% Triton; Potency, µM (titrated, usually from 114 µM), without a hit: at the highest dose activity change, negative = inhibition, most hits filed as inhibitors; actives 0.041% (n = 370,000); AID 485294, 2010;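 further: potency means the concentration at half of the fitted maximal effect; 0% = no-compound wells and -100% = no-enzyme wells; nearly all actives have a fitted effect of over 25% in size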
Target sequence (P00811 whole entry, looked up): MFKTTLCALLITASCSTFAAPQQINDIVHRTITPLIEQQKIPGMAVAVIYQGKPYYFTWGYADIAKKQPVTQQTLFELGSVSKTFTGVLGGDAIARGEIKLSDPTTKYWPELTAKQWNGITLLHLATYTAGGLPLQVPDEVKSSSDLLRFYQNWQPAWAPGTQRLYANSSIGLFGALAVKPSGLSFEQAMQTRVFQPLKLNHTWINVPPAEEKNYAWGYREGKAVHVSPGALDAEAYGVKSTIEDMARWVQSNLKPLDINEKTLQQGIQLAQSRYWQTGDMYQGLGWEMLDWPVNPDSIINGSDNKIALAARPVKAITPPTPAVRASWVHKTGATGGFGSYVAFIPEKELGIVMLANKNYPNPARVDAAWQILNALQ
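AmpC (5.3 nM in the dispensed reagent) in 20 mM phosphate pH 7.0 with 0.01% (detergent screen) or 0.0001% Triton X-100 was preincubated with compounds for 15 min at room temperature. Nitrocefin was then added from an 800 uM solution, and hydrolysis was followed at 480 nm.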
AmpC no deterg – qHTS Inhibitors of AmpC Beta-Lactamase (assay without detergent). P00811. AmpC nitrocefin hydrolysis, absorbance 480 nm, 0.0001% Triton. Potency, µM (titrated, usually from 57.1 µM), for the others: top-dose activity change, negative = inhibition, actives largely listed as inhibitors. actives 0.52% (n = 330,000);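 further: potency means the concentration at half of the fitted maximal effect; plate controls were no compound for no effect and no enzyme for full effect; nearly all actives have a fitted effect of over 20% in size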
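20 mM phosphate pH 7.0 + 0.01% (detergent screen) or 0.0001% Triton X-100; 5.3 nM AmpC reagent; cpd preinc 15 min RT; nitrocefin (800 uM stock) to start; A480 q20 s × 4 min; Activity was normalised to no-enzyme and no-compound control wells.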
Shiga inhibitor – A qHTS for Small Molecule Inhibitors of Shiga Toxin | Vero cells, Shiga toxin protein synthesis inhibition reporter | inhibition, % at 38.7 µM | actives 9.2% (n = 290,000) | AID 2315, 2010; in the data active means inhibition mostly above about 28%, no sharp cut-off; inactive means mostly below about 43%; further: 0% is about no effect
AMA1 RON2 block – qHTS for Inhibitors of AMA1-RON; Towards Development of Antimalarial Drug Lead: Primary Screen. Plasmodium falciparum AMA1 (3D7) - RON2 peptide interaction. AlphaScreen AMA1-biotinylated RON2 peptide binding. actives 0.2% (n = 360,000). AID 720542, 2013. Potency, µM (doses to about 58.2 µM), inactives show top-dose activity change, negative = inhibition, usual class: inhibitors;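 further: potency means the concentration at half of the fitted maximal effect; 0% = vehicle wells and -100% = peptide control; nearly all actives have a fitted effect of over 45% in size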
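AMA1 (3D7) with his tag at 25 nM final met compounds first, then biotinylated RON2 peptide at 25 nM; detection used donor plus acceptor beads, 10 µg/mL apiece, read by AlphaScreen after 30 min at room temperature.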
Numbers without * were called inactive; u = inconclusive; x = no result shown; [ ] = remark or other dose. Unless noted, the call rests on the fitted dose curve; in most records, active means well fitted curve in the direction sought with a large enough effect; inconclusive means small, poorly fitted or top-dose-only effect, or another doubt; inactive means no such curve, though single readings can be large; an effect the other way counts as inactive or inconclusive.

SMILES	CHX counter	SARS PLpro yeast	AmpC inh detg	AmpC no deterg	Shiga inhibitor	AMA1 RON2 block
Cc1nc2c(-c3ccccc3)c[nH]n2c(=O)c1Cc1ccccc1	61.6*	-4.6%	-9.7%	-19.7%	121.1*	0.4%
C/C(=N\OCC(=O)Nc1nc2ccccc2s1)c1ccccc1	10.1	-29.3%	-3.3%	-19.6%	13.6	-10.3%
CC(=O)/C(N=Nc1ccc2c(c1)OCO2)=C(\C)O	73.9*	-2.2%	-0.2%	16.3%	107.8*	-15.1%
COc1ccc2c(c1)O[C@H](c1ccc3c(c1)OCO3)[C@@H](O)C2=O	38.0*	-4.3%	-21.5%	-1.4%	57.9*	-3.9%
CSCC(O)Cn1ncc2ccccc2c1=O (centres undefined)	20.9*	-4.8%	-5.0%	-3.1%	32.6	0.0%
CC(C)CCSc1nc(N)c(C#N)cc1C#N	33.2*	-13.9%	u	-7.9%	10.7	23.9%
COc1ccc(NS(=O)(=O)c2ccc(NS(=O)(=O)c3cccc(C(=O)O)c3)cc2)cc1	-6.7	2.3%	1.7%	-32.5%	42.5	-7.3%
C/C(=N\NC(=O)c1ccccn1)c1ccc(C(=O)O)s1	45.0*	1.4%	-3.6%	18.8%	74.2*	x
COc1ccc2c(c1)C1OCCC1C(c1ccco1)N2 (centres undefined)	x	x	x	x	x	0.0%
Cc1ccc(S(=O)(=O)N/N=C\c2cn(-c3ccccc3)nc2-c2ccccc2)cc1	19.7*	1.2%	-11.2%	-47.5%	30.7	-9.7%
O=C(CSc1nnc(C2CCCCC2)n1Cc1ccccc1)NCc1ccco1	15.8*	-3.4%	-12.2%	38.3%	24.4	16.4%
CC(=O)Nc1ccc(S(=O)(=O)N(C)CC(=O)OC(C)C(=O)N(C)C2CCCCC2)cc1 (centres undefined)	5.4	-4.0%	-4.3%	3.8%	11.0	0.7%
Cc1cc(O)c(C(=O)/C=C/c2ccccc2Br)c(=O)o1	20.2*	-2.3%	-15.2%	12.6µM*	x	55.1%
Cc1ccc(CCNC(=O)c2cc3ccccn3n2)cc1	x	x	2.4%	x	x	x
CCc1ccc(C(=O)Cn2ccsc2=N)cc1	54.3*	-9.0%	-2.9%	-16.6%	90.8*	-1.0%
Cc1cc(S(N)(=O)=O)ccc1N=Cc1c(O)n(-c2ccccc2)c(=O)[nH]c1=O	-1.6	2.3%	4.3%	-16.9%	-29.4	-2.7%
CC(=O)N1CCC(N(Cc2ccco2)C(=O)Nc2ccc(Br)cc2F)CC1	x	x	-0.9%	x	x	x
CC(=O)c1c(C)[nH]c(C(=O)OCC(=O)N2CCN(S(=O)(=O)c3ccc(C)cc3)CC2)c1C	x	-0.6%	u	-17.2%	x	-12.5%
Cc1ccc(NC(=O)N(CCCN2CCOCC2)Cc2cccnc2)cc1C	-5.7	1.3%	-9.2%	-4.5%	-9.4	6.4%
CCOc1ccc(CCNC(=O)C2CCN(c3nnc(-n4cccc4)s3)CC2)cc1OCC	-2.3	-7.7%	-6.2%	72.8%	93.2	-0.4%
COc1ccc(Nc2oc(-c3ccccc3)nc2C#N)cc1	13.6*	14.2%	6.6%	-8.9%	70.3*	3.8%
CCOP(=O)(OCC)/C(=C/N1CCCCC1)NC(=O)c1ccccc1	12.5*	0.2%	3.2%	-14.2%	29.0	11.9%
Cc1ccc(NC(=O)COC(=O)COc2cccc3c2OC(C)(C)C3)c(C)c1	x	-16.6%	-11.9%	-1.5%	x	-11.5%
COc1ccc(S(=O)(=O)N/N=C(/C)c2ccc(C)o2)cc1	x	x	x	x	x	-18.7%
COc1ccc(NC(=O)COc2ccccc2)c(OC)c1	34.2*	-1.0%	0.6%	-16.3%	50.7*	0.0%
SMILES	CHX counter	SARS PLpro yeast	AmpC inh detg	AmpC no deterg	Shiga inhibitor	AMA1 RON2 block
Cc1ccc(NC(=O)c2cccs2)cc1[N+](=O)[O-]	35.6*	-2.3%	-6.4%	-33.7%	38.0*	-1.6%
Cc1ccc(C)c(OCCn2cc(C(=O)c3ccco3)c3ccccc32)c1	x	x	23.2%	x	x	x
Cc1c(OCc2ccccc2)c(=O)ccn1Cc1ccc(Cl)cc1	-5.8	0.3%	u	88.8%	-4.9	10.2%
COC(=O)Cn1c(SCc2ccccc2)nc2ccccc21	18.5*	-9.3%	-8.3%	-21.5%	48.4	0.5%
O=C(Nc1ccc(SC(F)(F)F)cc1)c1ccccn1	30.4*	-3.5%	2.5%	-25.3%	113.4*	-4.3%
CSc1ccc(-c2nc(CN(C)C3CCOC3)c(C)o2)cc1 (centres undefined)	31.2*	1.5%	-3.4%	33.7%	42.2*	-6.6%
O=C(Nc1ccccc1)c1ccc(CN2CCc3ccccc3C2)cc1	27.1*	4.9%	u	-17.2%	54.4	-7.2%
Cc1cc(/C=N/n2cnnc2)c(C)n1-c1ccc(OCc2ccc(Cl)cc2)cc1	51.6*	-30.2%	-7.4%	40.1%	92.5*	-16.4%
NC(=O)[C@@H]1CCCNc2c(I)cc([N+](=O)[O-])cc2C(=O)N[C@@H](Cc2ccccc2)C(=O)N[C@@H](Cc2cnc[nH]2)C(=O)N1	-2.6	2.0%	-5.5%	35.2%	-11.4	u
COc1ccc(-n2ncc3c2CC(C)(C)CC3NC(=O)CSc2ccccn2)cc1 (centres undefined)	-2.7	-1.8%	-3.1%	25.8%	8.6	8.5%
O=C1c2ccccc2NC(c2ccccc2)N1/N=C/c1ccccc1 (centres undefined)	10.0	-11.3%	-2.1%	-27.4%	37.5	4.9%
COc1ccc(-c2c3c(=O)n(C)c(=O)n(C)c3cn2Cc2ccccn2)cc1	-2.4	-6.8%	-14.8%	7.2%	42.4	54.9%
Cc1ccc(-c2nn(-c3ccccc3)cc2CO)cc1	42.0*	-1.8%	0.4%	-4.4%	144.3*	19.5%
O=[N+]([O-])c1ccc(NC(=S)N/C(=N/CS(=O)(=O)c2ccccc2)c2ccccc2)cc1	27.9*	6.4%	-1.9%	-7.4%	55.8*	-7.9%
CCOc1ccc(CN(C(=O)c2ccccn2)c2ccc(OC)c(Cl)c2)cc1	31.3	-2.8%	-7.7%	104.7%	64.4*	-0.3%
Cc1c(Cl)cccc1NC(=O)CNC(=O)c1ccc2c(c1)OCCO2	x	4.7%	x	-24.7%	x	14.2%
Cc1ccc(NC(=O)c2sc3ncnc(N(C)C4CCCCC4)c3c2C)cc1	x	x	13.5%	x	x	x
COC(=O)c1ccc(CSc2nc3ccccc3c(=O)n2Cc2ccco2)o1	15.9*	-4.1%	8.7%	-14.3%	17.5	-10.9%
CC(C)CC(=O)Nc1ccc(-c2nnn(CC(=O)NCc3ccco3)n2)cc1	29.2*	1.6%	-2.1%	-24.9%	85.8*	1.7%
